According to PubChem BioAssay (NCI):
Where “and” joins values, the source holds several entries; their conditions need not be identical. Equal values may be shown once. The panel holds about 83,000 compounds, 20% with a hit somewhere; the sample as a whole holds those more often.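 48-hour exposure, single concentration, 96-well plates; percent growth endpoint where 0 means no net growth. Active: below 10.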 Calls of active or inactive are those of the source.

How the values were obtained:
Test in all cases: NCI-60 one-dose screen, 48 h (100 = growth as untreated, 0 = no growth, -100 = all killed)
NCI-H23 lung = settings: 10 µM unless noted
NCI-H226 lung = settings: 10 µM unless noted
NCI-H322M lung = settings: 10 µM unless noted
HOP-62 NSCLC = settings: 10 µM unless noted
NCI-H460 lung = settings: 10 µM unless noted
HOP-92 NSCLC = settings: 10 µM
NCI-H522 lung = settings: 10 µM
A549/ATCC NSCLC = settings: 10 µM unless noted
786-0 renal = settings: 10 µM unless noted
DU-145 prostate = settings: 10 µM unless noted
K-562 leukemia = settings: 10 µM unless noted
MALME-3M melanoma = settings: 10 µM unless noted
MDA-MB-231 breast = settings: 10 µM unless noted
SF-268 CNS = settings: 10 µM unless noted
SF-295 CNS = settings: 10 µM unless noted
SF-539 CNS = settings: 10 µM unless noted
UACC-257 melanoma = settings: 10 µM unless noted
M14 melanoma = settings: 10 µM unless noted
COLO 205 colon = settings: 10 µM unless noted
RXF 393 renal = settings: 10 µM unless noted

Measured: growth

CCCCCCCCCCCCCCCc1ccc(N)c(OC2OC(CO)C(O)C(O)C2O)c1 (stereo unspecified)
active: NCI-H522 lung -63.5%
inactive: NCI-H23 lung 80.9% | NCI-H226 lung 96.4% | NCI-H322M lung 77.1% | HOP-62 NSCLC 73.9% | NCI-H460 lung 102% | HOP-92 NSCLC 82% | A549/ATCC NSCLC 86% | 786-0 renal 81.7% | DU-145 prostate 119% | K-562 leukemia 83.4% | MALME-3M melanoma 22.5% | MDA-MB-231 breast 70% | SF-268 CNS 99% | SF-295 CNS 92.2% | SF-539 CNS 93.4% | UACC-257 melanoma 51.5% | M14 melanoma 82.5%

Brc1ccc(SSc2ccc(Br)cc2)cc1
inactive: NCI-H23 lung 72.5% | NCI-H226 lung 93.7% | NCI-H322M lung 91.8% | HOP-62 NSCLC 75.3% | NCI-H460 lung 68.1% | HOP-92 NSCLC 98.4% | NCI-H522 lung 85.2% | A549/ATCC NSCLC 66.7% | 786-0 renal 59% | COLO 205 colon 90.6% | DU-145 prostate 93.6% | K-562 leukemia 89.9% | MALME-3M melanoma 74.8% | RXF 393 renal 74.6% | SF-268 CNS 58.9% | SF-295 CNS 52.2% | SF-539 CNS 56.1% | UACC-257 melanoma 97.7% | M14 melanoma 68.7%

Oc1ccc(Cc2ccccc2Cl)c(O)c1
inactive: NCI-H23 lung 89.5% | NCI-H322M lung 86.5% | HOP-62 NSCLC 91.9% | NCI-H460 lung 101% | HOP-92 NSCLC 89.4% | NCI-H522 lung 94.7% | A549/ATCC NSCLC 98.8% | 786-0 renal 102% | COLO 205 colon 106% | K-562 leukemia 91.5% | MDA-MB-231 breast 71.7% | RXF 393 renal 83.9% | SF-539 CNS 93.9% | UACC-257 melanoma 93.2% | M14 melanoma 99.1%

CC1(C)COC(=S)N1
inactive: NCI-H23 lung 101% | NCI-H226 lung 94.5% | NCI-H322M lung 101% | HOP-62 NSCLC 99.8% | NCI-H460 lung 113% | NCI-H522 lung 85.2% | A549/ATCC NSCLC 104% | 786-0 renal 99.7% | COLO 205 colon 124% | DU-145 prostate 114% | K-562 leukemia 91.7% | MALME-3M melanoma 104% | MDA-MB-231 breast 96.5% | RXF 393 renal 98.8% | SF-268 CNS 107% | SF-295 CNS 98.4% | SF-539 CNS 107% | UACC-257 melanoma 99.6% | M14 melanoma 101%

CCOC(=O)c1c(C)cc(=O)oc1C
inactive: NCI-H23 lung 101% | NCI-H226 lung 96.8% | NCI-H322M lung 110% | HOP-62 NSCLC 97.2% | NCI-H460 lung 110% | HOP-92 NSCLC 80.7% | NCI-H522 lung 115% | 786-0 renal 103% | COLO 205 colon 116% | DU-145 prostate 114% | K-562 leukemia 89% | MALME-3M melanoma 87.7% | MDA-MB-231 breast 96.3% | RXF 393 renal 109% | SF-268 CNS 106% | SF-539 CNS 107% | UACC-257 melanoma 101% | M14 melanoma 98%

Cc1cc(-c2cc(C)c(O)c(C)c2)cc(C)c1O
inactive: NCI-H23 lung 87.3% | NCI-H226 lung 96.2% | NCI-H322M lung 93.7% | HOP-62 NSCLC 73.9% | NCI-H460 lung 102% | HOP-92 NSCLC 77.1% | NCI-H522 lung 63.3% | A549/ATCC NSCLC 90.2% | COLO 205 colon 115% | DU-145 prostate 104% | K-562 leukemia 31.9% | MALME-3M melanoma 75% | MDA-MB-231 breast 75.6% | RXF 393 renal 63.5% | SF-268 CNS 92.9% | SF-295 CNS 86.1% | SF-539 CNS 84.9% | UACC-257 melanoma 92% | M14 melanoma 71.6%

O=C(O)CCCl
inactive: NCI-H23 lung 108% | NCI-H226 lung 95.6% | NCI-H322M lung 102% | HOP-62 NSCLC 105% | NCI-H460 lung 106% | HOP-92 NSCLC 78.4% | NCI-H522 lung 112% | A549/ATCC NSCLC 104% | 786-0 renal 120% | COLO 205 colon 119% | DU-145 prostate 114% | K-562 leukemia 111% | MALME-3M melanoma 115% | MDA-MB-231 breast 125% | RXF 393 renal 103% | SF-268 CNS 108% | SF-539 CNS 99.8% | UACC-257 melanoma 111% | M14 melanoma 129%

CC1=C/C(O)CC(=O)Cc2nc(co2)C(=O)N2CCC=C2C(=O)OC(C(C)C)C(C)/C=C\C(=O)NC/C=C\1 (stereo unspecified)
active: 786-0 renal 2.53%
inactive: NCI-H23 lung 78.7% | NCI-H226 lung 82.9% | NCI-H322M lung 102% | NCI-H460 lung 102% | HOP-92 NSCLC 88.7% | NCI-H522 lung 21.8% | A549/ATCC NSCLC 83% | COLO 205 colon 74.3% | DU-145 prostate 90.7% | K-562 leukemia 48.4% | MALME-3M melanoma 125% | MDA-MB-231 breast 98.6% | RXF 393 renal 93.6% | SF-268 CNS 93.3% | SF-295 CNS 101% | SF-539 CNS 104% | UACC-257 melanoma 75.4% | M14 melanoma 15.4%

COc1ccc2cc1Oc1ccc(cc1)C[C@H]1c3cc(c(OC)cc3CCN1C)Oc1c(OC)c(OC)cc3c1[C@H](C2)N(C)CC3
active: NCI-H522 lung 1.42% | K-562 leukemia -75.4% | MDA-MB-231 breast 8.45% | SF-539 CNS -74.4% | M14 melanoma -78.8%
inactive: NCI-H23 lung 92.7% | NCI-H226 lung 113% | NCI-H322M lung 52.6% | HOP-62 NSCLC 17.7% | NCI-H460 lung 44.9% | A549/ATCC NSCLC 39.6% | 786-0 renal 46.3% | COLO 205 colon 44.8% | DU-145 prostate 53.1% | MALME-3M melanoma 16.3% | RXF 393 renal 47.2% | SF-268 CNS 78.2% | SF-295 CNS 71.8% | UACC-257 melanoma 46.2%

CC(=O)NCC(=O)c1ccc([N+](=O)[O-])cc1
inactive: NCI-H23 lung 95% | NCI-H226 lung 98% | NCI-H322M lung 103% | HOP-62 NSCLC 95.8% | NCI-H460 lung 104% | HOP-92 NSCLC 108% | NCI-H522 lung 109% | A549/ATCC NSCLC 101% | 786-0 renal 103% | COLO 205 colon 105% | DU-145 prostate 109% | K-562 leukemia 101% | MALME-3M melanoma 101% | MDA-MB-231 breast 97.7% | SF-268 CNS 99.1% | SF-295 CNS 106% | SF-539 CNS 109% | UACC-257 melanoma 101% | M14 melanoma 109%

Cn1cnc([N+](=O)[O-])c1Sc1ncn[nH]1
inactive: NCI-H23 lung 91.7% | NCI-H226 lung 102% | NCI-H322M lung 101% | HOP-62 NSCLC 96.9% | NCI-H460 lung 115% | HOP-92 NSCLC 101% | NCI-H522 lung 82.9% | A549/ATCC NSCLC 99.4% | 786-0 renal 102% | DU-145 prostate 108% | K-562 leukemia 137% | MALME-3M melanoma 91.6% | MDA-MB-231 breast 106% | RXF 393 renal 26.1% | SF-268 CNS 106% | SF-295 CNS 116% | SF-539 CNS 103% | M14 melanoma 95.9%
active: UACC-257 melanoma 4.36%

OC1COC(OCc2ccccc2)C(O)C1O (stereo unspecified)
inactive: NCI-H23 lung 106% | NCI-H226 lung 98.1% | NCI-H322M lung 90.6% | HOP-62 NSCLC 101% | NCI-H460 lung 106% | 786-0 renal 105% | COLO 205 colon 115% | DU-145 prostate 105% | K-562 leukemia 97.9% | MALME-3M melanoma 78.7% | MDA-MB-231 breast 109% | RXF 393 renal 103% | SF-268 CNS 106% | SF-295 CNS 101% | SF-539 CNS 105% | M14 melanoma 96.8%

Fc1ccc([I+]c2ccc(F)cc2)cc1
inactive: NCI-H23 lung 53.7% | NCI-H226 lung 71.8% | NCI-H322M lung 76.1% | HOP-62 NSCLC 78.7% | NCI-H460 lung 86.1% | HOP-92 NSCLC 67.8% | NCI-H522 lung 68.8% | A549/ATCC NSCLC 80.9% | COLO 205 colon 62.2% | DU-145 prostate 92.1% | K-562 leukemia 43.2% | MALME-3M melanoma 61.1% | RXF 393 renal 101% | SF-268 CNS 58.9% | SF-295 CNS 95.4% | SF-539 CNS 62.1% | UACC-257 melanoma 85.5% | M14 melanoma 79%

OCCN1CCCCCCC1
inactive: NCI-H23 lung 105% | NCI-H226 lung 93.8% | NCI-H322M lung 101% | HOP-62 NSCLC 99.5% | NCI-H460 lung 106% | HOP-92 NSCLC 68% | A549/ATCC NSCLC 99% | 786-0 renal 101% | COLO 205 colon 104% | DU-145 prostate 113% | K-562 leukemia 105% | MALME-3M melanoma 96% | MDA-MB-231 breast 99.5% | RXF 393 renal 100% | SF-268 CNS 107% | SF-295 CNS 95.9% | SF-539 CNS 98.7% | M14 melanoma 92.3%

COc1ccc(Nc2ccc3ccccc3c2)cc1
inactive: NCI-H23 lung 81.5% | NCI-H226 lung 81% | HOP-62 NSCLC 67.9% | NCI-H460 lung 94.1% | 786-0 renal 84.3% | COLO 205 colon 94% | DU-145 prostate 83.2% | K-562 leukemia 31.6% | MDA-MB-231 breast 77.9% | RXF 393 renal 58.6% | SF-268 CNS 81.2% | SF-295 CNS 79.6% | SF-539 CNS 93.1% | M14 melanoma 72.9%

NN1CCOC(c2ccccc2)C1 (stereo unspecified)
inactive: NCI-H23 lung 104% | NCI-H226 lung 99.4% | NCI-H322M lung 97.7% | HOP-62 NSCLC 99.6% | NCI-H460 lung 115% | NCI-H522 lung 125% | A549/ATCC NSCLC 104% | 786-0 renal 103% | COLO 205 colon 107% | DU-145 prostate 102% | K-562 leukemia 10.3% | MDA-MB-231 breast 99.1% | RXF 393 renal 101% | SF-268 CNS 99.6% | SF-295 CNS 118% | SF-539 CNS 100% | UACC-257 melanoma 103% | M14 melanoma 90.9%

Nc1ccc2c(O)cc(S(=O)(=O)O)cc2c1
inactive: NCI-H23 lung 93.8% and 96.2% | NCI-H226 lung 96% and 91.9% | NCI-H322M lung 103% and 119% | HOP-62 NSCLC 86.1% and 92.4% | NCI-H460 lung 98.4% and 102% | HOP-92 NSCLC 80.9% | NCI-H522 lung 106% and 88.1% | A549/ATCC NSCLC 105% and 92.1% | 786-0 renal 98.9% and 105% | DU-145 prostate 114% and 110% | K-562 leukemia 93% and 96.7% | MALME-3M melanoma 122% and 111% | MDA-MB-231 breast 107% and 106% | RXF 393 renal 110% and 89.3% | SF-268 CNS 118% and 101% | SF-295 CNS 99.5% | SF-539 CNS 87.2% and 96% | UACC-257 melanoma 101% and 94.3% | M14 melanoma 98.7%
